Publication PMC6602471

molecular target: RUNX1 (Homo sapiens, UniProt Q01196 1-453); assay: custom PBM; custom protein-binding microarray; buffer, salt, pH and temperature not stated; high values mean tight binding; conditions: dsDNA, one strand shown
Sequence (Q01196 whole entry): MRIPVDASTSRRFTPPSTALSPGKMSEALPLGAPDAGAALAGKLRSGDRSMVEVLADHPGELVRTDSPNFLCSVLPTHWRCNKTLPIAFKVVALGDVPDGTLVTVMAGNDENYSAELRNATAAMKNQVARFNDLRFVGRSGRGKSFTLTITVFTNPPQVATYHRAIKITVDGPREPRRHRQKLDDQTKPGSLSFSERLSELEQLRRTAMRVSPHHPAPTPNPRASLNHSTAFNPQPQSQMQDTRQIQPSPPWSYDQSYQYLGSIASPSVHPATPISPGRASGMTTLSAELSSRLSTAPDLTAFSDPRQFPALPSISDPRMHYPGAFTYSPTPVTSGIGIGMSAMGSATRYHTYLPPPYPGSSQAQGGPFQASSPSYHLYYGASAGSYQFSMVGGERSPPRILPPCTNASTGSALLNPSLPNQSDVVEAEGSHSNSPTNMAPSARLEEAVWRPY

| Sequence | binding signal |
| --- | --- |
| GCATACGGCTGACGTCAGACACATACGCACACATACACATACACACATACACATACGCAC | 10.9 log fluorescence intensity |
| GCGCACATTTCCCGTAAATGATACACGCACACATACACATACACACATACACATACGCAC | 10.9 log fluorescence intensity |
| GCGCACATTTCCCATAAATCATACACGCACACATACACATACACACATACACATACGCAC | 11 log fluorescence intensity |
| CGCGCACTCTGGGGTTGCGCACATACGCACACATACACATACACACATACACATACGCAC | 10.9 log fluorescence intensity |
| GCGCACATTTCCCGTGAATCATACACGCACACATACACATACACACATACACATACGCAC | 11 log fluorescence intensity |
| GCGCACATTTCCGGTAAATCATACACGCACACATACACATACACACATACACATACGCAC | 11 log fluorescence intensity |
| CGCGCACTCTGTGGTTGCACACATACGCACACATACACATACACACATACACATACGCAC | 11.6 log fluorescence intensity |
| GCGCACAGTTCCCGTAAATCATACACGCACACATACACATACACACATACACATACGCAC | 10.9 log fluorescence intensity |
| GCGCACATTTCCCGTAAATTATACACGCACACATACACATACACACATACACATACGCAC | 10.9 log fluorescence intensity |
| GCATACGGCTGTCGTCAGCCACATACGCACACATACACATACACACATACACATACGCAC | 10.9 log fluorescence intensity |
| GCATACGGTTGACGTCAGCCACATACGCACACATACACATACACACATACACATACGCAC | 11 log fluorescence intensity |
| GCGCACATTTCCAGTAAATCATACACGCACACATACACATACACACATACACATACGCAC | 10.9 log fluorescence intensity |
| GCGCATATTTCCCGTAAATCATACACGCACACATACACATACACACATACACATACGCAC | 10.9 log fluorescence intensity |
| GCGCACATTTCCCGTAAAGCATACACGCACACATACACATACACACATACACATACGCAC | 11 log fluorescence intensity |
| CGCGCGCTCTGTGGTTGCGCACATACGCACACATACACATACACACATACACATACGCAC | 11.2 log fluorescence intensity |
| CGCGCACTCTGTGGGTGCGCACATACGCACACATACACATACACACATACACATACGCAC | 10.9 log fluorescence intensity |

| Sequence | binding signal |
| --- | --- |
| CGCGCACTCTGCGGTTGCGCACATACGCACACATACACATACACACATACACATACGCAC | 12.8 log fluorescence intensity |
| CGCGCACTCTGTGGTAGCGCACATACGCACACATACACATACACACATACACATACGCAC | 11 log fluorescence intensity |
| GCATACGGCGGACGTCAGCCACATACGCACACATACACATACACACATACACATACGCAC | 11 log fluorescence intensity |
| GCATACGGCTGACGTCCGCCACATACGCACACATACACATACACACATACACATACGCAC | 10.9 log fluorescence intensity |
| GCGCACATTTCCCGTAAATCATACACGCACACATACACATACACACATACACATACGCAC | 11 log fluorescence intensity |
| GCATACGGCTGACGTCGGCCACATACGCACACATACACATACACACATACACATACGCAC | 11 log fluorescence intensity |
| GCGCACATTTCCCTTAAATCATACACGCACACATACACATACACACATACACATACGCAC | 11 log fluorescence intensity |
| CGCGCCCTCTGTGGTTGCGCACATACGCACACATACACATACACACATACACATACGCAC | 11.5 log fluorescence intensity |
| GCATACGACTGACGTCAGCCACATACGCACACATACACATACACACATACACATACGCAC | 11 log fluorescence intensity |
| CGCGCACTCTGTGGTTGAGCACATACGCACACATACACATACACACATACACATACGCAC | 11.5 log fluorescence intensity |
| CGCGCACTCTGTGGTTGGGCACATACGCACACATACACATACACACATACACATACGCAC | 11.6 log fluorescence intensity |
| GCATACGGCTCACGTCAGCCACATACGCACACATACACATACACACATACACATACGCAC | 10.9 log fluorescence intensity |
| GCGCACATTTCTCGTAAATCATACACGCACACATACACATACACACATACACATACGCAC | 10.9 log fluorescence intensity |
| GCATACGTCTGACGTCAGCCACATACGCACACATACACATACACACATACACATACGCAC | 11 log fluorescence intensity |
| CGCGCACTCGGTGGTTGCGCACATACGCACACATACACATACACACATACACATACGCAC | 11 log fluorescence intensity |
| CGCGCACGCTGTGGTTGCGCACATACGCACACATACACATACACACATACACATACGCAC | 11.2 log fluorescence intensity |
